Results as given in PubChem BioAssay (NCATS).
Inconclusive results are not listed. Values without a mark were called inactive. Calls of active or inactive are those of the source. Calls follow the shape of the dose curve; as a rule, active = well fitted inhibition curve with a large enough effect; inconclusive = small, poorly fitted or top-dose-only effect, or effect the other way; inactive = flat fitted curve, though single readings scatter.

Assay: qHTS for Inhibitors of Plasmodium falciparum (GB4) proliferation (AID 504315);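 also: 0% = DMSO vehicle and -100% = 0.29 µM artemisinin control; nearly all actives have a fitted effect of over 50% in size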
Settings: P. falciparum GB4 in erythrocytes, SYBR Green DNA, 72 h; series mostly up to 6.7 µM; activity change, negative = inhibition: at the top concentration
From the text: Plasmodium falciparum is a virulent malarial parasite that kills 1-2 million people worldwide each year. Malaria not only inflicts tremendous suffering and morbidity on the human population, but has dramatically influenced the course of civilization with profound sociological and economic implications (Shah, S. 2010). Transmitted by mosquitoes, the sporozoite form of the parasite enters the blood stream to infect hepatocytes, where they become merozoites that infect red blood cells (erythrocytes). Within erythrocytes, merozoites begin a […] cycle of growth and division, after which the parasite is released to infect new red blood cells. Gametocytes, which form within erythrocytes as well, circulate in the bloodstream and are ingested by the mosquito, thereby completing the life cycle (see CDC website). To profile malarial lines for differential chemical responses and to identify inhibitors of malarial growth, an assay that measures P. falciparum growth and replication within erythrocytes was employed. This assay uses a DNA binding fluorescent dye (SYBR Green) to detect parasite DNA following cell lysis. Because mature erythrocytes lack DNA, only Plasmodium-derived DNA is detected. The P. falciparum line cp250, derived from a malarial isolate from Cambodia, (Mu, J., et al. 2010) was added to the panel of lines, Dd2, HB3, 7G8 and GB4 in this study. Laboratory of Assay Development and Screening Technology [ADST] and NIH Chemical Genomics Center [NCGC] Boston University, Chemistry Department, Center for Chemical Methodology and Library Development [CMLD-BU] NIH National Institute of Allergy and Infectious Diseases [NIAID]
ADST Assay Protocol Summary: The 1536-well SYBR Green viability assay was based on the method of Bennett et al (2004) and described previously in 1536-well format (Yuan J., et al. 2009). For screening 3 ul culture medium was dispensed into 1536 well black clear bottom plates (Aurora Biotechnologies) using a Multidrop Combi (Thermo Fisher Scientific Inc.), 23 nL compounds in DMSO were added by a pin transfer (Cleveland, P.H. and Koutz, P.J, 2005) using a pin tool-based delivery system (Kalypsys), and 5 ul of erythrocytes infected with P. falciparum one of five lines (cp250, Dd2, HB3, 7G8 or GB4, 0.3% parasitemia, 2.5% hematocrit final concentration) were added. The plates were incubated at 37C in a humidified incubator in 5% CO2 for 72 h, and 2 ul lysis buffer (20 mM Tris HCl, 10 mM EDTA, 0.16% saponin, 1.6% triton X, 10X SYBR Green I (supplied as 10,000X final concentration by Invitrogen) was added to each well. The plates were mixed for 25 sec with gentle shaking and incubated overnight at room temperature in the dark. The following morning, fluorescence intensity at 485(14) nm excitation and 535(25) nm emission wavelengths was measured on an EnVision (Perkin Elmer) plate reader. Plate reads were normalized relative to the control inhibitor (0.29 uM artemisinin) and vehicle (DMSO) wells present on each plate and then corrected by an algorithm using vehicle-only control plates at the beginning and end of the compound plate stack. References Shah, S. (2010). The Fever: how malaria has ruled humankind for 500,000 years. New York, Sarah Crichton Books. CDC web site, http://www.cdc.gov/malaria/about/biology/index.html Mu, J., Myers, R.A., Jiang, H., Liu, S., Ricklefs, S., Waisberg, M., Chotivanich, K., Wilairatana, P., Krudsood, S., White, N.J., et Plasmodium falciparum genome-wide scans for positive selection, recombination hot spots and resistance to antimalarial drugs Nature Genetics 2010, 42, pp 268-271 Bennett TN, Paguio, M., Gligorijevic, B., Seudieu, C., Kosar, A. D., Davidson, E., and Roepe, P. D. Novel, rapid, and inexpensive cell-based quantification of antimalarial drug efficacy Antimicrobial Agents Chemother. 2004, 48(5): pp 1807-10 Yuan J, Johnson RL, Huang RL, Wichterman J, Jiang HY, Hayton K, Fidock DA, Wellems TE, Inglese J, Austin CP, Su XZ. […]

SMILES	activity change, negative = inhibition [%]	outcome
COC(=O)[C@@H]1[C@@H](c2ccccc2)[C@H]2C(=O)c3c(OC)cc(OC)cc3O[C@@]12c1ccc(OC)cc1	-3.85	–
COC(=O)[C@@]1(C=C[C@@H](C)[C@H](OC)c2ccccc2Br)[C@@H]2Oc3ccccc3[C@@H]21	-5.06	–
CC(=O)[C@]12[C@H](c3ccccc3)[C@@H]3CCN(C(=O)N[C@H]1c1ccccc1)[C@@]32C	1.03	–
COC(=O)C1=C2CCO[C@H]2[C@@H]2[C@@H](C)[C@H](OC)c3ccccc3[C@@H]12	-3.26	–
COC(=O)C1C2CC(C)C(c3ccccc32)N1C(=O)C(F)(F)F (stereo not drawn)	–	inactive
COC(=O)[C@@]1(C=C2c3ccc(F)cc3[C@@H](OC)[C@@H]2C)[C@@H]2c3ccccc3O[C@@H]21	-14.4	–
COC(=O)C12CC3=CCC4C(=O)N(c5ccccc5)C(=O)C4C3Cc3ccccc3[C@H]1CNC2=O (stereo partly drawn)	-11.4	–
COC(=O)[C@@]12Cc3ccccc3[C@H]1C[C@H](C)[C@@H](C)N2C(=O)C(F)(F)F	-9.72	–
CCC[C@]12CCN3C(=O)N[C@@H](c4ccccc4)[C@](C(=O)OCC)(C1)[C@H]32	-3.65	–
CCOC(=O)[C@]12C[C@]3(C)CCN(C(=O)N[C@@H]1c1ccccc1)[C@@H]32	8.41	–
COC(=O)C1=C2CCCO[C@H]2[C@@H]2[C@@H](C)[C@H](OC)c3ccccc3[C@@H]12	4	–
COC(=O)C1(C)C2CC(C)C(c3ccccc32)N1C(=O)C(F)(F)F (stereo not drawn)	3.3	–
COC(=O)[C@]12C[C@@H]3CCN(C(=O)N[C@@H]1c1ccccc1)[C@@]32C	-4.75	–
COC(=O)[C@@]1(C=C2c3ccccc3[C@@H](OC)[C@@H]2C)[C@@H]2Oc3ccccc3[C@@H]21	3.21	–
COC(=O)[C@@]1(C=C2c3ccc(F)cc3[C@@H](OC)[C@@H]2C)[C@@H]2Oc3ccccc3[C@@H]21	-10.1	–
COC(=O)C1=C[C@H]([C@@H](C)[C@H](OC)c2ccccc2Br)[C@H]2[C@H]1c1ccccc1N2C	-4.34	–
CCOC(=O)[C@@]12C3[C@@H](CCN3C(=O)N[C@@H]1c1ccccc1)[C@@H]2C (stereo partly drawn)	-6.73	–
CO[C@@H]1c2ccccc2[C@H]2C(C(=O)O)c3c(n(C)c4ccccc34)[C@H]2[C@H]1C (stereo partly drawn)	-11.2	–
C=C(C)C(=O)CP(=O)(OCC)OCC	13.1	–
CCOC(=O)[C@]12C[C@]3(OC)CCN(C(=O)N[C@@H]1c1ccccc1)[C@@H]32	0.446	–
CC(=O)[C@]12C[C@]3(C)CCCN(C(=O)N[C@@H]1c1ccccc1)C32 (stereo partly drawn)	-1.97	–
CCOC(=O)[C@]12C[C@]3(C)CCCN(C(=O)N[C@@H]1c1ccccc1)[C@@H]32	11.4	–
COC(=O)C1=NN=C(C(=O)OC)[C@@]2(C)c3ccccc3NC12 (stereo partly drawn)	12.5	–
CCOC(=O)[C@]12C[C@@H]3CCN(C(=O)N(C(C)=O)[C@@H]1c1ccccc1)[C@@H]32	-7.45	–
CC(=O)[C@]12C[C@@H]3CCCN(C(=O)N[C@@H]1c1ccccc1)[C@@H]32	0.674	–
CCOC(=O)[C@]12C[C@@H]3OCCN(C(=O)N[C@@H]1c1ccccc1)[C@@H]32	2.07	–
C=C1[C@@H]2CCN3C(=O)N[C@@H](c4ccccc4)[C@@]1(C(=O)OCC)C23 (stereo partly drawn)	-1.09	–
COC(=O)C1=C2CCO[C@@H]2[C@H]2[C@@H](C)[C@H](OC)c3ccccc3[C@H]12	-8.33	–
